Source: PubChem
KB-3-1 cytotox – KB-3-1 parental cell cytotoxicity; 400,000 tested, 1.4% active; KB-3-1 viability, CellTiter-Glo ATP luminescence, 72 h; Potency, µM (highest dose often 46.1 µM), most hits filed as cytotoxic; note: % is set by controls: 0 for no effect and ±100 for the full control effect; nearly all actives have a fitted effect of over 60% in size
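Parental KB-3-1 adenocarcinoma cells in phenol-red-free DMEM with 10% FBS were pin-treated with compounds at several concentrations, incubated 72 h at 37 °C, and viability read by CellTiter-Glo luminescence; concentration-effect curves were fitted after normalization.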
HepG2 viability – counter-screen for TGF-b inhibitors: cytotoxicity in HepG2 cells; HepG2 CAGA-GFP viability, ATP luminescence, 18 h; Potency, µM (series often up to 46.1 µM), without a hit: at the highest dose activity change, negative = cytotoxicity, usual class: cytotoxic; 410,000 tested, 0.76% active; AID 588856
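HepG2 CAGA-GFP cells (1000/well, DMEM with 1% FBS) received compound, then TGF-beta at 500 pg/mL final, and were incubated 18 hours at 37 degrees C. Viability was read by CellTiter-Glo luminescence. Media-only wells were set as complete cell-killing and DMSO as no toxicity.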
TGFb inhibitor – inhibitors of TGF-b signaling; HepG2 CAGA-GFP TGF-b/SMAD3 reporter, GFP fluorescence, 18 h; TGF-beta stimulated, 500 pg/mL final; Potency, µM (series often up to 46.1 µM), without a hit: at the top dose activity, negative = inhibition, usual class: inhibitors; 410,000 tested, 1.2% active; AID 588855; note: % is set by controls: 0 for no effect and ±100 for the full control effect; nearly all actives have a fitted effect of over 65% in size
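GFP signal (ex488/em500-530) from TGF-beta-stimulated HEPG2 CAGA-GFP cells, 500 pg/mL final, 18 h at 37 degrees C in DMEM plus 1% FBS, normalized to unstimulated and DMSO-stimulated controls.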
KB-V1 cytotox – kills drug-selected multidrug resistant KB-V1 cells; KB-V1 MDR cells viability, CellTiter-Glo, 72 h; Potency, µM (highest dose often 46.1 µM), most hits filed as cytotoxic; AID 1347076; 400,000 tested, 3.4% active; note: % is set by controls: 0 for no effect and ±100 for the full control effect; nearly all actives have a fitted effect of over 60% in size
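qHTS viability screen in drug-selected KB-V1 MDR cells: 72 h compound treatment at 37 degrees C, ATP luminescence end point.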
HT1080 IDH1KD tx – kills HT-1080 cells with IDH1 knockdown; HT-1080 IDH1 knockdown viability, ATP luminescence, 48 h; Potency, µM (highest dose often 46.1 µM), inactives show top-dose activity, negative = toxicity, usual class: cytotoxic; 360,000 tested, 2% active; AID 686971;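 note: 0% = DMSO wells and -100% = cell-free medium wells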
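HT-1080-IDH1KD cells (IDH1 knocked down), 750/well in RPMI with 5% FBS, treated with compound 48 h at 37 degrees C. Viability by CellTiter-Glo luminescence, normalised to DMSO and no-cell wells; concentration-response curves classed.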
HT1080-NT tox – kills 2HG-producing HT-1080-NT fibrosarcoma cells. HT-1080-NT fibrosarcoma viability, CellTiter-Glo ATP luminescence, 48 h. Potency, µM (top dose mostly 46.1 µM), inactives show top-dose activity, negative = less viability, most hits filed as cytotoxic. 360,000 tested, 1.6% active. AID 686970;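 note: NT is the 2HG producing partner of a matched IDH1 knockdown line; 0% = DMSO-treated cells and -100% = media-only wells without cells; nearly all actives have a fitted effect of over 55% in size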
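Compounds were tested in concentration-response format on HT-1080-NT cells for 48 hours at 37 degrees C. Cell viability came from CellTiter-Glo luminescence; curves were classified by r2, response magnitude and activity.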
* = called active by the depositor; i = inactive; ? = inconclusive; . = no result shown; ! = not active in a repeat; [ ] = another dose, or the depositor's remark. Rows were chosen to be rich in hits. Some 6.6% of all compounds tested hit in one or more screens of this group. Calls come from the whole dose curve; as a rule, active = well fitted curve in the direction sought with a large enough effect; inconclusive = small, poorly fitted or top-dose-only effect, or another doubt; inactive = no such curve, though single readings can be large; an effect the other way counts as inactive or inconclusive. Potency is the fitted concentration of half-maximal effect.

SMILES	KB-3-1 cytotox	HepG2 viability	TGFb inhibitor	KB-V1 cytotox	HT1080 IDH1KD tx	HT1080-NT tox
CCCn1c(=O)c(C(=O)Nc2ccccc2)c(O)c2ccccc21	?	8.1%	6.7%	23.1µM*	3.5%[9.24 µM]	7.1%
CCCn1nc(C(=O)NC2CCCCCC2)c2ccccc2c1=O	i	-2.2%	0.5%	5.8µM*	4.9%	-6.6%
COc1ccc(C(=O)N/N=C/c2ccc(OC)c(COc3c(F)c(F)cc(F)c3F)c2)cc1	i	-35.2%	0.0%	i	-23.4%	-8.7%
COc1cc(/C=N/Nc2snc(SC)c2C#N)ccc1O	i	-11.0%	4.0%	?	3.16µM*	?
CC1(Cc2cc(Cl)ccc2C(F)(F)F)C(=O)Nc2cc(C(F)(F)F)ccc21 (stereo not given)	i	17.8µM*	?	i	20.6µM*	?
Cc1ccc(NS(=O)(=O)c2ccc(C(=O)N3CCCCCCC3)cc2)cc1	i	-4.4%	-20.6%	i	-21.5%	-8.6%
O=S(=O)(Nc1cccc2cccnc12)c1ccc(S(=O)(=O)N2CCCC2)cc1	i	-27.9%	?	?	1.26µM*	2µM*
CC(=O)Nc1ccc(NC(=O)c2ccc3sc([C@H]4C[C@H](O)[C@@H](CO)O4)nc3c2)cc1	i	-4.2%	-5.0%	i	21.7%	28.3%
O=C(NC1CCCC1)C1c2ccccc2OCC(=O)N1CCc1ccccc1 (stereo not given)	i	.	.	i	3.6%	9.6%
O=C(Nc1ccc(F)c(F)c1)c1cc(S(=O)(=O)N2CCN(c3ccccn3)CC2)ccc1F	i	-0.6%	?	10.3µM*	-6.8%	-13.7%
CCc1ccc(NC(=O)CSc2nc3ccccc3c(=O)n2CCCN2CCC(C)CC2)cc1	?	-14.7%	-6.9%	?	20.6µM*	?
Cc1ncc(COCc2ccccc2)c(CO)c1OCc1ccccc1	i	-10.2%	-13.3%	18.4µM*	6.5%	7.2%
O=C(Nc1cccc(C(F)(F)F)c1)N1CCC(c2nc(-c3ccc(F)cc3)no2)CC1	i	-29.3%	?	2.59µM*	?	?
COc1ccc(CCNC(=O)CSc2nc(-c3ccc(F)cc3)cc(C(F)(F)F)n2)cc1OC	i	-4.6%	11.7%	i	.	.
COc1ccc(Cc2nnc(NCCO)[nH]c2=O)cc1	i	18.1%	11.2%	?	5.7%	2.7%
c1ccc(N2CCN(c3cccc(-c4cc5ccccc5s4)n3)CC2)nc1	i	-15.8%	13.1%	i	-0.6%	13.5%
CCOC(=O)C1CCCN(C(=O)c2ccc3c(c2)C(C)(C)CCC3(C)C)CC1 (stereo not given)	i	-39.2%	14.1µM*	i	?	?
Cn1ccc(C(=O)N/N=C/c2c[nH]c3ccccc23)n1	18.4µM*	-15.2%	4.0%	i	3.7%	23.0%
CCc1ccc(NC(=O)C2CCCN(S(=O)(=O)c3ccc4c(c3)oc(=O)n4C)C2)cc1 (stereo not given)	i	-5.6%	-17.8%	i	.	.
Cc1cccc(C)c1NC(=O)c1nc(S(=O)(=O)Cc2ccccc2F)ncc1Cl	?	-99.7%	?	i	.	.
O=C(Nc1ccc2c(c1)OCCO2)C(=O)c1c[nH]c2ccccc12	3.66µM*	-10.8%	-14.1%	i	?	7.31µM*
Cc1cc(N/N=C/c2ccccc2)nc(NCc2ccccc2)n1	i	-20.0%	?	13µM*	-4.5%	-19.9%
Cc1cc(Cl)ccc1NC(=O)C1CCN(c2nnc(-n3c(C)ccc3C)s2)CC1	.	-24.2%	.	.	.	.
CCOc1ccc(NC(=O)c2nc(S(=O)(=O)Cc3ccccc3C)ncc2Cl)cc1	?	-100.7%	12.6µM*	i	.	.
O=C(N/N=C/c1ccc2c(c1)OCO2)c1cccc(NC(=O)c2ccccc2Cl)c1	?	-18.6%	-20.4%	i	8.2µM*	11.6µM*
SMILES	KB-3-1 cytotox	HepG2 viability	TGFb inhibitor	KB-V1 cytotox	HT1080 IDH1KD tx	HT1080-NT tox
O=S(=O)(Nc1ccc(-c2ccc(N3CCCC3)nn2)cc1)c1cc(F)ccc1F	i	-21.9%	4.6%	i	.	.
COc1cc(/C=N/NC(=O)c2ccncc2)cc(OC)c1OC	i	-12.4%	20.5%	i	6.8%	17.1%
O=[N+]([O-])c1cc(Cl)cc(/C=N/Nc2nc3ccccc3s2)c1O	?	-11.7%	7.9%	?	18.4µM*	20.6µM*
O=C(Nc1ccccc1)c1ccc(F)c(S(=O)(=O)N2CCOCC2)c1	i	-7.1%	0.5%	i	-8.2%	6.9%
COc1ccc(OC)c(CN(CCN2CCOCC2)C(=O)Nc2cccc(Cl)c2)c1	i	-26.0%	?	3.66µM*	-4.5%	-2.0%
COc1ccc(-c2nn3c(-c4cc(-c5ccccc5)n[nH]4)nnc3s2)cc1OC	i	-1.4%	6.4%	i	.	.
Cc1cccc(NC(=S)NNC(=O)c2csc(C(C)C)c2)c1	i	-4.5%	-2.5%	20.6µM*	2.9%	-2.6%
